Most compounds without a hit are left out; they make up all but 21% or so of the library.
NS1 inh = qHTS Assay for Inhibitors of Influenza NS1 Protein Function; Potency, µM (top dose mostly 46.1 µM), for inactives: at the top dose activity, positive = more growth; actives 0.4% (n = 270,000); AID 2326, 2010; calls by dose curve; note: potency is the fitted concentration of half-maximal effect; actives are rising curves; nearly all actives have a fitted effect of over 50% in size
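A cell-based growth assay was used: compounds that relieve NS1-induced slow growth of budding yeast raise OD600. Assay medium was yeast nitrogen base with ammonium sulphate and -URA supplement, pH 6.0, with 2% galactose.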
SARS PLP yeast = qHTS of Yeast-based Assay for SARS-CoV PLP; S. cerevisiae expressing SARS-CoV PLpro, growth rescue; AID 485353, 2010; Potency, µM (doses to about 32.9 µM), inactives show top-dose activity, positive = growth rescue, most hits filed as activators; actives 0.19% (n = 330,000); calls by dose curve; note: potency is the fitted concentration of half-maximal effect; 0% is about no effect; nearly all actives have a fitted effect of over 55% in size
Shiga toxin inh = A qHTS for Small Molecule Inhibitors of Shiga Toxin; inhibition, % at 38.7 µM; actives 9.2% (n = 290,000); Vero cells, Shiga toxin protein synthesis inhibition reporter; in the data active = inhibition mostly above about 28%, no sharp cut-off; inactive = mostly below about 43%; note: 0% is about no effect
Cycloheximide cs = Cycloheximide Counterscreen for Small Molecule Inhibitors of Shiga Toxin. max response, %. cell reporter, cycloheximide protein synthesis inhibition counterscreen. actives 12% (n = 300,000). AID 2314, 2010; in the data active = max response mostly above about 13%, no sharp cut-off; inactive = mostly below about 14%; note: read at 38.3 µM for the half of the compounds with a filed dose; 0% is about no effect
Pf growth 96h = Primary qHTS for delayed death inhibitors of the malarial parasite plastid, 96 hour incubation | actives 6.9% (n = 320,000) | Potency, µM (series often up to 28.7 µM), inactives show top-dose activity change, negative = inhibition, most hits filed as inhibitors | AID 504834, 2011 | P. falciparum luciferase reporter growth, 96 h; note: potency is the fitted concentration of half-maximal effect; % is set by controls: 0 for no effect and ±100 for the full control effect
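Plates of compound plus infected erythrocytes (2% hematocrit, 0.05% parasitemia final) incubate 96 hours, 37 C, 5% CO2. Detection reagent added; reduced luminescence from the parasites' luciferase reporter flags inhibition.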
Pf growth 48h = Primary qHTS for delayed death inhibitors of the malarial parasite plastid, 48 hour incubation; P. falciparum luciferase growth in erythrocytes, 48 h; Potency, µM (titrated, usually from 28.7 µM), for the others: top-dose activity change, negative = inhibition, usual class: inhibitors; actives 5.9% (n = 310,000); note: potency is the fitted concentration of half-maximal effect; % is set by controls: 0 for no effect and ±100 for the full control effect
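First compound was added to culture medium, then infected red cells at 0.1% parasitemia and 2% hematocrit (final). After incubation at 37 C under 5% CO2, luciferase detection reagent was dispensed and light output recorded.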
* hit, by the source's call; ? = inconclusive; / = no result shown. Unless noted, calls come from the whole dose curve; as a rule, active = well fitted inhibition curve with a large enough effect; inconclusive = small, poorly fitted or top-dose-only effect, or another doubt; inactive = no such curve, though single readings can be large or run the other way.

SMILES	NS1 inh	SARS PLP yeast	Shiga toxin inh	Cycloheximide cs	Pf growth 96h	Pf growth 48h
CCN(Cc1nc(-c2cccc(Cl)c2)no1)CC1CCCO1 (centres undefined)	-3%	0%	24	13*	?	37%
Cc1ccc(C(=O)NC(=S)N(C)C2CCCCC2)cc1Br	10%	-11%	23	12	?	?
CC(NC(=O)CN(C)S(=O)(=O)c1cccc2nsnc12)c1ccccc1 (centres undefined)	-4%	0%	-11	-3	?	-8%
CC(C)=CCC/C(C)=C/CCC(C)NCCN1CCNCC1 (centres undefined)	4%	0%	-6	-4	?	13µM*
CC1(C)CC(NC(=O)c2cccc(S(=O)(=O)Nc3cccc(Cl)c3)c2)CC(C)(C)N1	/	-6%	/	/	4.7µM*	13µM*
NCCCn1c(C(=O)c2cc(Cl)c(N)c(Cl)c2)c2ccc(C(F)(F)F)cc2[n+]1[O-]	/	4%	/	/	?	6.6µM*
O=C(CC1CCCC1)NNC(=O)c1ccc(Br)cc1	/	-7%	/	/	92%	93%
Cc1ccc(-c2cc(C(=O)NCc3ccccn3)no2)cc1	-15%	-11%	85*	45*	-1%	81%
CC(C)NC(=O)c1onc(CSc2ccc(F)c(F)c2)c1C(=O)O	9%	-1%	-4	6	?	-2%
CCOC(=O)c1cn(-c2c(C)n(C)n(-c3ccccc3)c2=O)c2c(F)c(F)c(F)cc2c1=O	-3%	2%	-6	-4	5%	-5%
COc1ccccc1CNC(=O)CCC(=O)N1CCOc2ccc(Cl)cc21	-12%	3%	3	-4	?	-6%
Cc1cc(NC(=O)CCC(=O)N(c2ccc(F)cc2)C2(C(=O)NC3CCCCC3)CCCC2)no1	-7%	?	14	-6	128%	?
COc1ccc2c(c1OC)C(=O)N(c1ccccn1)C2	-34%	-9%	139*	52*	127%	183%
Cn1cc(SCC(=O)N2CCOCC2)c2ccccc21	0%	-3%	93*	22*	11%	53%
COc1ccc(OC)c2c(C)c(C)[nH]c12	-2%	1%	23	4	0%	?
O=C1C(Cl)=C(NC(=O)c2ccccc2)C(=O)C(Cl)=C1NC(=O)c1ccccc1	-64%	-11%	60	18*	?	/
Cc1ccccc1-n1ncc2c1CC(C)(C)CC2NC(=O)CCN1CCCCC1=O (centres undefined)	-1%	-5%	-6	-3	-16%	?
CC(C)COc1cccc(-c2cc(C(=O)Nc3ccon3)c3ccccc3n2)c1	22%	-7%	-7	1	-8%	2.1µM*
COc1ccccc1NC1=C(NC(C)=O)C(=O)c2ccccc2C1=O	-3%	-4%	27	7	?	3.7µM*
O=C(COC(=O)Cc1ccccc1F)Nc1cc(S(=O)(=O)N2CCOCC2)ccc1N1CCCC1	0%	1%	5	3	75%	-1%
C/C(=N\Nc1nc2ccccc2s1)c1ccc(Br)s1	14%	-5%	41*	19*	?	?
COc1ccc(OC)c(S(=O)(=O)Nc2ccc(Oc3ccccc3)cc2)c1	-8%	5%	-15	-1	0%	-3%
Cc1cccc(CN2CCc3c(OCC(=O)NCc4ccco4)cccc3C2=O)c1	-21%	-3%	18	13*	9.3µM*	12µM*
COc1cc(NC(=O)C2CC(=O)N(CCc3ccc(F)cc3)C2)cc(OC)c1OC (centres undefined)	-15%	-2%	-6	-4	9%	-15%
CCOC(=O)[C@H]1[C@H]2COc3ccccc3[C@@H]2N2C(=O)c3cc(Br)ccc3NC(=O)[C@@]12C	/	4%	/	/	6.6µM*	4.1µM*
Cc1cc(C)cc(NC(=O)CSc2nc3ccccc3nc2N2CCCC2)c1	1%	-4%	10	-4	?	2%
O=C(Nc1ccc(CN2CCOCC2)cc1)c1ccc(-c2ccc(Br)cc2)o1	-4%	-2%	-6	-1	9%	1.9µM*
